Results on 59 compounds are retold here after PubChem BioAssay AID485346 (Sanford-Burnham Center for Chemical Genomics, 2010).

One may read the inhibition as the relative decrease from the control value, in per cent.

The structures appear in SMILES notation. The campaign covered roughly 330,000 compounds. About 10,000 (3%) were called active.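 Rule for the calls: active = inhibition of at least 50% at 8 µM in the primary screen; inactive = the rest.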 Many of the other results were omitted from the sample, so actives are more common in it than they were.

Chain of Protein Mdm4 (Homo sapiens) + E3 ubiquitin-protein ligase Mdm2 (Homo sapiens) (O15151 whole entry, looked up): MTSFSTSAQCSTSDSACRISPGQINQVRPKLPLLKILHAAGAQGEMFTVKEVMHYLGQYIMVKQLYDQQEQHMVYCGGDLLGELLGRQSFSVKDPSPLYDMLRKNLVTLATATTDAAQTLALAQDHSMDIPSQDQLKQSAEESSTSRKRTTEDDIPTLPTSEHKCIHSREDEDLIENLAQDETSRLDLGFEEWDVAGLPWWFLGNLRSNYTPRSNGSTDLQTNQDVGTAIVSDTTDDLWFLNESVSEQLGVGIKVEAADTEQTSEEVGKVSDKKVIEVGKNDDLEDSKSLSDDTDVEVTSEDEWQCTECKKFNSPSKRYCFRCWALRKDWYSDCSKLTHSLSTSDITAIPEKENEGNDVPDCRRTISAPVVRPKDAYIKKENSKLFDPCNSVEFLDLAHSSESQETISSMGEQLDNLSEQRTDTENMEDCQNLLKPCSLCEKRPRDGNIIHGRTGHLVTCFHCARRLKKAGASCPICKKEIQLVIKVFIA
Chain of Protein Mdm4 (Homo sapiens) + E3 ubiquitin-protein ligase Mdm2 (Homo sapiens) (Q00987 whole entry, looked up): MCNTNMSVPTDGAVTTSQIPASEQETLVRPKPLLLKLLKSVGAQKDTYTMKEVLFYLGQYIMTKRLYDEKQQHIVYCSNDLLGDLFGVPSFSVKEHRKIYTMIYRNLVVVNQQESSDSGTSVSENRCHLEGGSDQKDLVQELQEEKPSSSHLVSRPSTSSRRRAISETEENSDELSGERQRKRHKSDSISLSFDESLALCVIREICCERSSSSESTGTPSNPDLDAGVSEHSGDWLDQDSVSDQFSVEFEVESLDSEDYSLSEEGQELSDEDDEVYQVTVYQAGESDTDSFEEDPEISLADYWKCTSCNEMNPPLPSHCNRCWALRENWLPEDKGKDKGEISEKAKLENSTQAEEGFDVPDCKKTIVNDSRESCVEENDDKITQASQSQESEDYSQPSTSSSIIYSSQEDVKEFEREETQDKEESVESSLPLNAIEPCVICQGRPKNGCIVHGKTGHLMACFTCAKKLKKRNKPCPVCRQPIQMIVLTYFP

This assay concerns the target Protein Mdm4 (Homo sapiens) + E3 ubiquitin-protein ligase Mdm2 (Homo sapiens) (UniProt O15151+Q00987). Nature of the assay: inhibitors of human Mdm2-MdmX association, primary screen, cell-based, luminescence, split luciferase, SaOS-2, uHTS (AID 485346). The following applies: SaOS-2 split-luciferase Mdm2/MdmX complementation, at 8 µM, active compounds read high.
As to `CC(C(=O)NC1CCCC1)N1CCN(S(=O)(=O)c2ccccc2Cl)CC1` (centres undefined), the inhibition is -17.2% (inactive). Regarding `NC(=S)N/N=C/c1coc2cc(Cl)ccc2c1=O`, the inhibition was -1.23% (inactive). On to `Cc1cccc(C(=O)Nc2ccc(C(=O)N/N=C/c3cccc(C)n3)cc2)c1`, for which the inhibition was 8.86% (inactive).

For the compound `CCC(C)N1C(=O)S/C(=C/c2ccc(Sc3nc4ccccc4[nH]3)o2)C1=O` (centres undefined), the inhibition was 89.2% (active). On to `COC(=O)N(NC(=O)C(O)(C(C)C)C(C)C)c1ccccc1`, for which the inhibition was -17.3% (inactive). For `COc1ccc(/C=C(/CC(=O)Nc2ccc(C)cc2)c2nc3ccccc3s2)cc1` the value was -25.3% (inactive).

Regarding `C/C(=N\OCC(=O)O)c1ccc(Cl)cc1`, the inhibition was -3.73% (inactive). Take `COc1ccc(S(=O)(=O)N2CCOCC2)cc1NC(=O)CSc1cc(C)ccc1C`: the inhibition was 9.92% (inactive). Consider `Cc1nn(CCOc2ccc(Br)cc2)c(C)c1[N+](=O)[O-]`, for which the inhibition is 18.2% (inactive). `O=C1CSC(c2ccc(Cl)cc2)N1` (centres undefined): the inhibition is -16.7% (inactive). For `CCOc1ccccc1NS(=O)(=O)c1cc2c3c(c1)C(C)C(=O)N3CCC2` (centres undefined) the value was 14.9% (inactive); for `CSCC[C@H](NC(=O)NCc1cccs1)C(=O)O`, 3.11% (inactive). On to `O=C(O)CCn1c(O)c(C=C2N=c3ccccc3=N2)sc1=S`, for which the inhibition is -11% (inactive). The result for `COC(c1ccccc1)c1nnc(CCC(=O)N2CCN(CCOc3ccccc3)CC2)o1` (centres undefined) reads -18.9% (inactive); that for `COCCC(=O)Nc1ccc2c(c1)CN(C(=O)CCOC)CC2`, 8.33% (inactive). `COc1ccc(/C=C/C(=O)Nc2ccc(C34CC5CC(CC(O)(C5)C3)C4)cc2)cc1OC`: the inhibition is 59.1% (active).

For `COc1ccc2[nH]c3c(c2c1)CCN1C(=O)C(CC(=O)NCCCN(C)C)C[C@H](C(=O)N2CCOCC2)[C@@]31CCC1CCCC1` (some centres undefined), the inhibition is -3.6% (inactive). The result for `Cc1c(C#N)c(NC(=O)c2ccccc2)n(Cc2ccccc2)c1C` reads 29.1% (inactive); that for `COc1ccc(C(O)(C2CCCCC2)C(CN2CCCC2)c2ccccc2)cc1` (centres undefined), 33.8% (inactive). With `O=C(CCn1c(=S)[nH]c2cc3c(cc2c1=O)OCO3)NCc1ccc(Cl)cc1`, the inhibition was 56.3% (active). For `Cc1ccc(S(=O)(=O)Oc2ccc(/C=N/NC(=O)c3ccncc3)cc2)cc1`, the inhibition is 16.6% (inactive). On to `Cc1nnc(NC(=O)C(c2ccccc2)c2ccccc2)s1`, for which the inhibition was 7.45% (inactive). For the compound `COc1cc(C(=O)Nc2cc(C(F)(F)F)ccc2N2CCOCC2)ccc1O`, the inhibition is 15.4% (inactive). As to `Cn1nc(C(=O)OCC(=O)N(Cc2ccccc2)C(C)(C)C)c2ccccc2c1=O`, the inhibition was 14.1% (inactive). For `Cc1cccc(Nc2ccccc2C(=O)NCc2ccco2)c1C` the value was 54.5% (active); for `CN(C(=O)c1c(Cl)cnn1C)C12CC3CC(CC(C3)C1)C2`, 4.45% (inactive); for `O=C(COC(=O)CNC(=O)C1CCCCC1)NCc1ccccc1`, 17.1% (inactive).

Regarding `O=C(CSc1cccc2cccnc12)N/N=C/c1cccnc1`, the inhibition is 54.3% (active). For `CC(Oc1ccc2ccccc2c1)C(=O)NNC(=S)NC(=O)c1ccco1` (centres undefined) the value was 19.6% (inactive). Turning to `O=c1c(-c2cccc(Cl)c2)c[nH]n1-c1ccccc1`, the inhibition was -13.8% (inactive).

Consider `CCOC(=O)C1=C(C)c2ccccc2OC1(C)C(=O)OCC` (centres undefined), for which the inhibition is 11.2% (inactive). On to `O=C(CSc1nc(Nc2ccccc2)nc(N2CCOCC2)n1)Nc1cc(Cl)ccc1O`, for which the inhibition was 81.9% (active). For `CC(C)(Oc1ccc(C2CC2(Cl)Cl)cc1)C(=O)O` (centres undefined) the value was 26.9% (inactive); for `CSc1nc2c(c(=O)[nH]1)C(c1cccc(Cl)c1Cl)CC(=O)N2` (centres undefined), -2.71% (inactive).

As for `O=C1Nc2ccc([N+](=O)[O-])cc2C1=Nc1cccc(CO)c1`, the inhibition was 30.4% (inactive). The result for `C#CCOCCOCCOCCNc1nc(N2CCN(C(=O)CCCCCCCCCCNC(=O)[C@H]([C@@H](C)CC)n3cc(CCCCN=C(N)N)nn3)CC2)nc(N2CCN(C(=O)CCCCCCCCCCNC(=O)[C@H](CO)n3cc(CCCSC)nn3)CC2)n1` reads 12.1% (inactive). `CCN(CC)CCN(C(=O)c1ccc(S(=O)(=O)N2CCOCC2)cc1)c1nc2cc3c(cc2s1)OCCO3`: the inhibition is 4.55% (inactive). The result for `Cc1ccc(OCC(O)CN2CCN(CC(O)COc3ccc(C)cc3Cl)CC2)c(Cl)c1` (centres undefined) reads 73.5% (active); that for `CC1=C/C(=N\OS(=O)(=O)c2ccccc2)C=CC1=O`, 89.3% (active).

In the case of `COc1ccc(-c2sc3ccccc3c2-c2ccc(OCCN3CCOCC3)cc2)cc1`, the inhibition was 28.3% (inactive).

As to `O=C(NCc1ccncc1)c1cccc(NS(=O)(=O)c2ccc(F)c(F)c2)c1`, the inhibition was -23.7% (inactive).

On to `CCCCN(CCCC)CC(O)Cn1c2ccccc2c(=O)c2ccccc21` (centres undefined), for which the inhibition is 18.6% (inactive).

`COCCn1c(C)cc(C(=O)COC(=O)CNC(=O)c2ccco2)c1C`: the inhibition is 3.33% (inactive). For `CCOc1cc(-c2cc(-c3ccc(OC)cc3)nc(N)c2C#N)ccc1O` the value was 14.7% (inactive); for `COc1ccccc1N1CCN(C(=O)c2c(-c3c(Cl)cccc3Cl)noc2C)CC1`, 15.5% (inactive); for `COC(=O)NC1(C(F)(F)F)NC(=O)N(C2CCCCC2)C1=O` (centres undefined), -5.21% (inactive). The result for `COc1ccc(-c2c(-c3ccc(OC)cc3O)nc(C)nc2C(F)(F)F)cc1` reads 8.07% (inactive). On to `COc1ccc(-c2cn[nH]c2-c2ccc(OC)cc2)cc1`, for which the inhibition is 63.5% (active).

`CCOC(=O)C(C)n1nc(-c2ccccc2)c2ccccc2c1=O` (centres undefined): the inhibition was 7.24% (inactive). For `COc1ccc2nc(/N=C(\N)NC(=O)Nc3ccccc3)nc(C)c2c1` the value was 29% (inactive); for `CCCCCCSc1ccc([C@@H]2[C@@H]3C(=O)N(CC)C(=O)[C@@H]3[C@]3(C(=O)OC)CCCCN23)cc1OC`, 54.2% (active); for `O=c1[nH]nc(SCCS(=O)(=O)c2ccc(F)cc2)n1-c1ccccc1C(F)(F)F`, 25.1% (inactive). Turning to `Cc1ccc(NS(=O)(=O)c2ccc3c(c2)n(C)c(=O)c(=O)n3C)c(C)c1`, the inhibition is -12.6% (inactive).

As for `CCN(CC)C(=O)CC(c1ccc2c(c1)OCO2)c1c(OC)cc(OC)c2c(-c3ccccc3)cc(=O)oc12` (centres undefined), the inhibition was 13% (inactive). Consider `COc1cc(/C=C2\Oc3ccc(C#Cc4ccc(O)cc4)cc3C2=O)cc(OC)c1`, for which the inhibition was 62.4% (active). On to `CN(C(=O)c1cc2c(=O)n3ccccc3nc2s1)C1CCCCC1`, for which the inhibition is -88.5% (inactive). As for `COc1ccc(/C=C/c2noc(-c3ccccc3OC(C)=O)n2)cc1`, the inhibition is -61.9% (inactive). The result for `Cn1c2ccccc2c(=O)c2c(=O)n(Cc3ccco3)c(COc3ccccc3)nc21` reads 33.8% (inactive); that for `CCS(=O)(=O)NCCc1ccc(OC)c(OC)c1`, 18.8% (inactive).
